High-throughput results (PubChem BioAssay)
Sampled rows, rich in hits. Any-hit rate of the full collection: about 10%.
BAZ2B inh = blocks human BAZ2B | 4.4% of 360,000 active | Potency, µM (highest dose often 114 µM), for inactives: at the highest dose activity change, negative = inhibition, most hits filed as inhibitors | AlphaScreen BAZ2B-H3K14Ac peptide displacement; note: potency is the fitted concentration of half-maximal effect; % is set by controls: 0 for no effect and ±100 for the full control effect; nearly all actives have a fitted effect of over 60% in size
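Compounds, titrated to a top concentration of 110 uM, were incubated 30 min at room temperature with preformed BAZ2B/acetyl-K14 H3 peptide complex (50 nM each). Proximity signal was measured by AlphaScreen after 20 min with beads.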
JMJD2A Tudor inh = JMJD2A Tudor domain (human) inhibition. O75164. Potency, µM (doses to about 114 µM), without a hit: top-dose activity change, negative = inhibition, actives largely listed as inhibitors. 4.4% of 390,000 active. AlphaScreen JMJD2A-Tudor / H3K4me3 peptide binding; note: potency is the fitted concentration of half-maximal effect; % is set by controls: 0 for no effect and ±100 for the full control effect; nearly all actives have a fitted effect of over 50% in size
Six1-Eya2 blk = blocks human Six1 binding to Eya2. activity change, % (no concentration beside the values). AlphaScreen GST-Six1/His-Eya2 binding, biochemical; active compounds read low. 0.56% of 360,000 active; in the data active = activity change below about -65%; inconclusive = mostly about -30% to -63%; note: % is set by controls: 0 for no effect and ±100 for the full control effect
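AlphaScreen with GST-Six1 and His-Eya2 (5X mix: 250 nM and 500 nM), glutathione donor and nickel acceptor beads; buffer 50 mM Tris pH 8.0, 300 mM NaCl, 1 mM TCEP; 1 h at 37 C in the dark.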
CtBP-E1A blk = inhibitors of CtBP/E1A interaction; AlphaScreen GST-E1A/His-CtBP binding, 1536-well; active compounds read low; activity change, % (no concentration beside the values); 0.49% of 340,000 active; AID 651724; in the data active = activity change below about -65%; inconclusive = mostly about -30% to -63%; note: % is set by controls: 0 for no effect and ±100 for the full control effect
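In 5 uL wells, 23 nL compound meets equimolar GST-E1A and His-CtBP (5X stock 125 nM each) for 2 h, 37 °C. Beads (5X, 50 ug/mL) then 1 h, 37 °C, dark.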
G9a inh = inhibitors of human histone lysine methyltransferase G9a | Q96KQ7 | G9a H3K9 monomethylation, AlphaScreen, 2 h | Potency, µM (doses to about 102 µM), inactives show at the top dose activity, negative = inhibition, most hits filed as inhibitors | 8.8% of 350,000 active | AID 504332; note: potency is the fitted concentration of half-maximal effect; % is set by controls: 0 for no effect and ±100 for the full control effect; nearly all actives have a fitted effect of over 75% in size
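Compounds were preincubated with 20 nM G9a for 15 min, after which biotinylated H3K9 peptide (500 nM) and SAM (20 uM) started a 2 h room-temperature reaction. Monomethylated product was quantified by antibody-based AlphaScreen chemiluminescence.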
HP1b chromo inh = blocks HP1-beta chromodomain binding to methylated histone tails | P83916 | Potency, µM (doses to about 114 µM), for the others: top-dose activity change, negative = inhibition, usual class: inhibitors | 0.56% of 390,000 active | AlphaScreen HP1-beta / biotin-H3K9me3 peptide binding; note: potency is the fitted concentration of half-maximal effect; nearly all actives have a fitted effect of over 70% in size
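HP1-beta protein (50 nM final) preincubated 30 min at room temperature with biotinylated H3(1-18)K9me3 peptide (50 nM) in PBS pH 7.4, 0.01% Tween-20, then compound added for 30 min. AlphaScreen streptavidin donor/nickel chelate acceptor beads (10 ug/mL final), 30 min dark, luminescence read.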
An asterisk follows results filed as active; ? = inconclusive; . = no result shown; ! = not confirmed by another sample; [ ] = another dose, or the depositor's remark. Unless noted, calls come from the whole dose curve; as a rule, active = well fitted inhibition curve with a large enough effect; inconclusive = small, poorly fitted or top-dose-only effect; inactive = no such curve, though single readings can be large or run the other way.

SMILES	BAZ2B inh	JMJD2A Tudor inh	Six1-Eya2 blk	CtBP-E1A blk	G9a inh	HP1b chromo inh
COc1ccc(N2CSC3=C(C#N)C(c4cccc(OC)c4OC)CC(=O)N3C2)cc1 (stereo not given)	?	20µM*	-11.7	-0.5	2µM*	?
CCC(=O)Nc1cc(Cl)ccc1C(=O)O	?	79.4µM*	-2.9	3.9	-3.6%[59 µM]	26.0%
Cc1cc(C)nc(/N=C2\NC(=O)CC(C(=O)O)N2c2ccc(C)c(C)c2)n1 (stereo not given)	-10.0%	12.6µM*	1.6	0.0	-38.0%	-2.5%
COc1ccccc1NC(=O)CCC(=O)OCc1ccc([N+](=O)[O-])cc1	3.0%	-4.1%	19.4	.	-1.1%[0.501 µM]	48.0%
Cc1cc(C(=O)N/N=C/c2ccc(-c3ccc([N+](=O)[O-])cc3Cl)o2)n[nH]1	79.4µM*	?	-7.5	0.6	50.1µM*	20.4%
O=C(Nc1ccc(Cl)cc1)OCCn1nnnc1C(c1ccccc1Cl)N1CCOCC1 (stereo not given)	-3.1%[57.1 µM]	35.5µM*	-3.3	-1.7	11.5%[59 µM]	-17.6%
CCOc1ccccc1N1C(=O)CC(Sc2n[nH]c(-c3ccccc3)n2)C1=O (stereo not given)	?	1.41µM*	-5.1	1.9	1.58µM*	12.6µM*
CC(=O)NC(c1ccco1)c1ccc2cccnc2c1O (stereo not given)	20µM*	56.2µM*	-92.6*	-96.8*	-8.2%	24.3%
COc1ccc(NC(=O)c2cc(-c3cc(F)ccc3OC(C)C)n[nH]2)c(C)c1	.	.	-7.9	3.0	.	.
Cc1ccc2oc(-c3ccc(Cl)c(NC(=O)c4cc5ccccc5o4)c3)nc2c1	2.9%	5.5%	.	.	?	35.2%
Cc1cc(C(=O)CSc2nc(N)cc(N)n2)c(C)n1-c1cccc(F)c1	?	28.2µM*	-12.7	-7.3	-18.0%[59 µM]	?
COc1ccccc1C(=O)Nc1ccccc1N1CCOCC1	5.1%	-11.5%	2.1	2.1	16.6%	17.2%
CC(=O)NC(c1ccc(Cl)cc1)c1ccc2cccnc2c1O (stereo not given)	.	?	?	.	.	37.8%
CCN1CCc2nc3sc(C(=O)c4ccccc4)c(N)c3cc2C1	-33.3%[57.1 µM]	?	.	.	11.2µM*	-0.5%
CCC(C)(C)C1CCC(NC(=O)N2CCN(c3ccccc3O)CC2)CC1 (stereo not given)	-9.8%	79.4µM*	-2.5	9.8	3.6%	-2.6%
CC(C)c1ccc(S(=O)(=O)c2cnc(SCC(=O)Nc3ccc(F)cc3F)nc2N)cc1	-3.6%	-9.6%	.	.	5.7%[59 µM]	19.9%
CC(=O)c1c(N2CCN(Cc3ccccc3)CC2)[nH]c(-c2ccccc2)nc1=S	?	?	-8.1	-4.7	70.8µM*	13.7%
O=C(C1=C(O)C(=O)N(CCN2CCOCC2)C1c1ccco1)c1cc2ccccc2o1 (stereo not given)	?	-4.1%	9.4	7.5	31.6µM*	54.3%
Cc1nc(SCC(=O)N(CC(C)C)C2CCS(=O)(=O)C2)c(C#N)c(C)c1C (stereo not given)	9.5%	-5.5%	-3.6	7.0	50.1µM*	40.1%
CC(=O)N1CCN(c2ccc(NC(=O)c3ccc(Cl)cc3)cc2)CC1	-6.6%	-14.3%	3.7	-1.3	16.8%[59 µM]	48.7%
C/C(=N/NC(=O)c1ccc(Br)o1)C(C)C	2.7%	-1.3%	5.3	0.0	24.6%	26.8%
Cn1cnnc1SCC(=O)N1N=C2/C(=C/c3ccco3)CCCC2C1c1ccco1 (stereo not given)	56.2µM*	-24.0%	-6.2	-4.1	.	8.5%
CCCC(=O)Nc1nnc(S(=O)(=O)N2CCCCCC2)s1	14.1µM*!	20µM*!	5.2	-10.4	12.6µM*	?
CCC1C(=O)CC(c2ccco2)NC1c1ccco1 (stereo not given)	8.5%	-10.1%	4.7	0.3	-14.8%[59 µM]	26.6%
O=C(C1=C(O)C(=O)N(CCCN2CCOCC2)C1c1ccccn1)c1cc2ccccc2o1 (stereo not given)	?	-25.4%	-3.9	-6.6	39.8µM*	29.1%
CC(=O)Nc1ccc(C(=O)CSc2nnc(Cn3nnc4ccccc43)n2C)cc1	3.6%	56.2µM*	1.7	8.7	79.4µM*	10.5%
Cc1cc(C)n(-c2nnc(C)n2NS(=O)(=O)c2ccc(F)cc2)n1	?	?	-0.7	-1.6	13.3%[2.33 µM]	-2.6%
Cc1ccc(S(=O)(=O)N2CCCC2)cc1C(=O)NCCN1CCOCC1	?	-7.4%	6.0	-0.8	79.4µM*	28.4%
